aSyn UTR act = Activators via SNCA 5'UTR binding, MLPCN; alpha-synuclein 5'UTR reporter, activators screen; activity score, % (tested at 7.5 µM), hits read low; actives 7.1% (n = 300,000); AID 1814; in the data active means activity score below about -60%
Numbers without * were called inactive. Not all results are given here.

SMILES | aSyn UTR act
O=C1/C(=C/c2ccccc2)CCC1C1CCCC1 (stereo unspecified) | -73*
COc1cccc(C(=O)O/N=C(\N)c2ccccn2)c1OC | -74*
O=C1/C(=C/c2ccc(O)c(O)c2)SC(=S)N1Nc1ccccc1 | -146*
Cc1ccc(C2CN=NC23CCc2ccccc2C3=O)cc1 (stereo unspecified) | -80*
Cc1ccc(N=Cc2cccc(O)c2O)c(C)c1 | -62*
Cc1ccc(-n2ncc3c(NCc4ccccc4)ncnc32)cc1 | -189*
CC(C)COc1ccc(C(=O)Nc2ccccc2[N+](=O)[O-])cc1 | -212*
COc1cccc([C@@H]2Oc3ccc(OC)cc3C(=O)[C@H]2OC(=O)NCc2ccc3c(c2)OCO3)c1 | -137*
O=C(CSc1ncnc2nc[nH]c12)c1ccccc1 | -87*
O=C(/C=C/c1ccc(OC(F)F)cc1)Nc1cccc(S(=O)(=O)NC2=NCCCCC2)c1 | -72*
CCOc1ccc(C(=O)N2CCc3ccccc32)cc1 | -104*
COc1ccc(C2Nc3ccccc3C(=O)N2c2ccc(C)cc2)cc1COc1ccccn1 (stereo unspecified) | -97*
Cc1cccc(NC(=S)NC(=O)c2ccc(Br)o2)c1C | -74*
CCc1ccc(N2NC(=O)/C(=C/C=C/c3ccco3)C2=O)cc1 | -78*
Cc1c(C(=O)Nc2cccc([N+](=O)[O-])c2)cnn1-c1ccccc1 | -137*
COc1ccc(-c2csc(C)n2)cc1 | -100*
C/C(=N/NC(=O)c1ccccn1)c1ccc(O)cc1 | -90*
COc1ccc(C(=O)/C=C/Nc2ccc(C)cn2)cc1OC | -140*
Cc1nc(NC(=O)c2ccccc2)sc1-c1csc(Nc2ccc(Cl)cc2)n1 | -65*
COc1ccc(-c2nnc(-c3ccc(C)cc3)o2)cc1 | -103*
Fc1ccc(NC(=S)N/N=C/c2ccc(F)c(F)c2)cc1 | -65*
Nc1nnc(COc2ccc(Br)cc2Br)s1 | -98*
CCCc1ccc(-c2cc(NC(=O)CSc3nnc(N)s3)n(-c3ccccc3)n2)cc1 | -146*
Cc1ccc(N/N=C/c2ccc3c(c2)OCCO3)cc1Cl | -87*
CC(C)(C)c1ccc(C(=O)N2CCCCCC2=O)cc1 | 91
SMILES | aSyn UTR act
Cc1ccc(CNc2ccc3c(c2)OCO3)c(C)c1 | -98*
O=C(Cc1ccccc1)N/N=C/c1cc(Br)c(Br)o1 | -68*
CCc1ccc(C(=O)N/N=C/c2cccc3ccccc23)nc1 | -125*
O=C(NCc1ccco1)C(=O)c1c[nH]c2ccccc12 | -79*
CCCSc1nnc(-c2c[nH]c3ccccc23)n1C | -78*
O=C(/C=C/c1ccc2c(c1)OCO2)Nc1nc2ccc(F)cc2s1 | -110*
Cc1ccc(/C=N/Nc2ccccn2)s1 | -149*
Cc1nn(Cc2c(F)c(F)c(F)c(F)c2F)c(C)c1NC(=O)c1cccc(COc2ccccc2Cl)c1 | -97*
COc1ccc(-c2nsc3c(N4CCN(C(=O)c5ccco5)CC4)ncnc23)cc1 | -64*
Nc1nc2ccccc2n1/N=C/c1ccc(-c2ccccc2)o1 | -191*
O=C(Nc1cccc(-c2nc3ccccc3s2)c1)c1cc(-n2cnnc2)ccc1Cl | -85*
COc1ccc(C(=O)c2cnc(/N=C/N(C)C)s2)cc1 | -93*
Cc1ccc(NC(=O)c2ccc(Cl)nc2)cc1 | -116*
COc1ccc(C2CC(c3ccccc3OC(C)=O)=NN2C(C)=O)cc1 (stereo unspecified) | -79*
CCOC(=O)NC(=O)CSc1nc(-c2ccc(C)c(C)c2)cn1-c1ccccc1 | -154*
CSc1ccc(COC(=O)c2cc([N+](=O)[O-])ccc2N2CCOCC2)cc1 | 67
CCOCCCNc1ccc(-c2ccccc2)nn1 | -159*
Cc1cc(C)c2c(N)c(C(=O)Nc3ccc(C)c(C)c3)sc2n1 | -63*
COC(=O)C1=C(C)NC(C)=C(C(=O)OC)C1c1ccc(-c2cccc(Cl)c2Cl)o1 | -72*
COc1ccc(C(=O)Nc2nc3ccccc3[nH]2)cc1 | 71
Cc1ccc2nc(NC(=S)NC(=O)c3ccc(OC(C)C)cc3)sc2c1 | -107*
Cn1c(=Nc2ccccc2)sc2ccccc21 | -77*
COc1ccc(OCc2cc(C(=O)N(C)CCC3CCOCC3)no2)c(Cl)c1 | -75*
Cc1cc(O)c(NC(=O)c2ccco2)cc1C | -98*
CC(=O)Nc1nnc(COc2ccc(Cl)cc2)s1 | -109*
SMILES | aSyn UTR act
COc1ccc(N(CC(=O)Nc2ccc3c(c2)OCCO3)S(C)(=O)=O)c(OC)c1 | -71*
CC1C(=O)C(C)C(c2ccc(Cl)cc2)NC1c1ccc(Cl)cc1 (stereo unspecified) | 68
CC12CCC(C(=O)Nc3nc4ccc(Br)cc4s3)(OC1=O)C2(C)C (stereo unspecified) | -92*
CC1(C)Nc2ccccc2C(=O)N1c1ccc(Br)cc1 | -84*
Cc1cc2oc(C(=O)Nc3cccnc3)c(C)c2cc1C | -114*
COc1cc2ccccc2cc1C(=O)Nc1ccc(Br)cn1 | -175*
COc1ccc(C(=O)Nc2ccccc2C(=O)O)cc1Cl | -123*
CN(C)c1ccc(CCc2ccc(N)cc2)cc1 | 84
CS(=O)(=O)N1CCc2cc(C(=O)Nc3ccc(Br)cc3)ccc21 | -77*
COC(=O)c1ccc(-c2nc3ccc(C)cc3o2)cc1 | -77*
C(=N\Nc1ccc2ccccc2n1)/c1ccc2c(c1)OCCO2 | 108
CCOc1ccc(NC(=O)Nc2nnc(CC)s2)cc1 | -105*
O=C(c1cc(COc2ccc(F)cc2F)on1)N1CC2C[C@@H]3CC1C[C@H](C2)C3 | -97*

High-throughput results as filed in PubChem.
